This is an account of results in paper PMC7862700, “An all-to-all approach to the identification of sequence-specific readers for epigenetic DNA modifications on cytosine”.

Assay in all cases: DAPPL (digital affinity profiling via proximity ligation, sequencing); 10 mM Tris-HCl pH 7.5, 50 mM NaCl, 1 mM DTT, 4% glycerol, room temperature, 30 min; GST-TFs on glutathione beads, 16-mer random dsDNA library, 0.1% formaldehyde crosslink after washing; high values mean tight binding
Common to all, as to details: protein: recombinant; tags: N-terminal GST; dsDNA, one strand shown

One assay concerns the target T1, ERF (Homo sapiens, UniProt P50548 1-548).
T1 sequence: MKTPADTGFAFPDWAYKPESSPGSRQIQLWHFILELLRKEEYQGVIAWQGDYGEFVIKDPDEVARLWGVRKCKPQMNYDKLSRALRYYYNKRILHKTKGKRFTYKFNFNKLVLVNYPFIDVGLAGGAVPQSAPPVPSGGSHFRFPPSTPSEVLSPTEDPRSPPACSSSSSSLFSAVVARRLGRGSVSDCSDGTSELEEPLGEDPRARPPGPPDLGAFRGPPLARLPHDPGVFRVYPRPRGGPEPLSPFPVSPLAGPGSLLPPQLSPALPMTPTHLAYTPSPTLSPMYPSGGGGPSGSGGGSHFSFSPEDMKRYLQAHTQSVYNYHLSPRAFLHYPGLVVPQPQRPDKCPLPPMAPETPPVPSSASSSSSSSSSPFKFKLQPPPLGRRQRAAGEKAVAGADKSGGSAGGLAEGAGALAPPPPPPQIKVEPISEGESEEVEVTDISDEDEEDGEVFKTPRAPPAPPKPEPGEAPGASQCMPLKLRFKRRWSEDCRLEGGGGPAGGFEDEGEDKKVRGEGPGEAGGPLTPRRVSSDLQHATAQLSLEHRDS
Summed up: (§1)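 Binding signal is each hexamer's read frequency for a factor divided by its frequency in the tag-only sample. The factors were GST-fused human transcription factors from yeast, captured on glutathione beads, DNA-barcoded and pooled with that sample. Pools were incubated with 200 nmole of a random double-stranded 16-mer DNA library in Tris/NaCl/DTT/glycerol buffer at room temperature for 30 min, then washed, crosslinked with 0.1% formaldehyde, proximity-ligated with BsaI/T4 ligase (1 h, 37 °C), PCR-amplified and sequenced on an Illumina NextSeq500.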

The target of a further assay is T2, ETV3L (Homo sapiens, UniProt Q6ZN32 1-361).
T2 sequence: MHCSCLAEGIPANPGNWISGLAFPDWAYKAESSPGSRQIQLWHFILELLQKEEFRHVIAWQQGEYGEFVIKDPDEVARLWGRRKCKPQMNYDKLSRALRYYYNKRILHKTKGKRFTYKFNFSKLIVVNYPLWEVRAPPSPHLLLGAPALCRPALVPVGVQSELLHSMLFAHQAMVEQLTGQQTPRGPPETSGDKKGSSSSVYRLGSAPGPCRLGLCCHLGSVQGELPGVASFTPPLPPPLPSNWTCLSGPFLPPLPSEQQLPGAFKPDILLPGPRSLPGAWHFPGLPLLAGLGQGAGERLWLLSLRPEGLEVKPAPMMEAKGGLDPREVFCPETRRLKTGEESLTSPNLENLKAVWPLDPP
Summed up:
as §1

The next assay addresses T3, ETS2 (Homo sapiens, UniProt P15036 1-469).
T3 sequence: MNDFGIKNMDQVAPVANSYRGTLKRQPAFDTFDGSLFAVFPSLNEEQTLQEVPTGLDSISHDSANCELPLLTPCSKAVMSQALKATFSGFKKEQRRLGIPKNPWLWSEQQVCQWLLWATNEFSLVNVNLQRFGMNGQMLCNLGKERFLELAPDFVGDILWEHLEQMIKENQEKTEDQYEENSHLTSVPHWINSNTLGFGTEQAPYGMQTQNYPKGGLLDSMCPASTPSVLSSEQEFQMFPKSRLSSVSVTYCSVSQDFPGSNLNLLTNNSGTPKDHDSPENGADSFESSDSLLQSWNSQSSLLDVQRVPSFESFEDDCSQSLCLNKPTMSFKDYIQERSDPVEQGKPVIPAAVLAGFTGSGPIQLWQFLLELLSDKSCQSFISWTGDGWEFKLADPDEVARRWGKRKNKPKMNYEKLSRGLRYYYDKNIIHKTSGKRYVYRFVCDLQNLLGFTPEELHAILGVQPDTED
The gist of the method:
as §1

In another assay the target is T4, SPDEF (Homo sapiens, UniProt O95238 1-335).
T4 sequence: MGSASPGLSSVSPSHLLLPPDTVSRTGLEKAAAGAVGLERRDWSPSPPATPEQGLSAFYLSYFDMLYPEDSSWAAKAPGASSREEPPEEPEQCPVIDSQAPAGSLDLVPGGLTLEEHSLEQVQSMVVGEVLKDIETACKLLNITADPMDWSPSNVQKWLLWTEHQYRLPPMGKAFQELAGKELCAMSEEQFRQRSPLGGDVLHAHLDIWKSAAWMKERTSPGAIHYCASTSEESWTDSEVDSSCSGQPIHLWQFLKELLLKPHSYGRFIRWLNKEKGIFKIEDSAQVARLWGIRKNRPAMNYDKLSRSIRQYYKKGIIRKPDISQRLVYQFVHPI
The gist of the method: as §1

Another assay deals with T5, ETV7 (Homo sapiens, UniProt Q9Y603 1-341).
T5 sequence: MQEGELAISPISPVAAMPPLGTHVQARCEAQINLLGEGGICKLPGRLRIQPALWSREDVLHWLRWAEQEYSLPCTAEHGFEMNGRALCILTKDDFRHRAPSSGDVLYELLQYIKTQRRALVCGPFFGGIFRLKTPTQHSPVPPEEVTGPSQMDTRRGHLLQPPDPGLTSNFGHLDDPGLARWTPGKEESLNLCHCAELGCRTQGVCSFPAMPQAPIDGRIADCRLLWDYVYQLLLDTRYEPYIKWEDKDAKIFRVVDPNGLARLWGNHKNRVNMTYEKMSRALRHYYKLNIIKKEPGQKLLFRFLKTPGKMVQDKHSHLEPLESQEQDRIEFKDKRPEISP
Summed up:
as §1

The target in another assay is T6, ELF5 (Homo sapiens, UniProt Q9UKW6-2 1-255).
T6 sequence: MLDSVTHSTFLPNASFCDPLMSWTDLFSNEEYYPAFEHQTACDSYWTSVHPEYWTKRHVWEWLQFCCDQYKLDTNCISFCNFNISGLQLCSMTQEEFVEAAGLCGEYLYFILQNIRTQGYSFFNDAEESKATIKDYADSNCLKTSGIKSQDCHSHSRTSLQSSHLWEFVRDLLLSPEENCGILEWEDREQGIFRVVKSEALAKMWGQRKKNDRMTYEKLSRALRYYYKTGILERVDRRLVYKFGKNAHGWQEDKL
The gist of the method:
as §1

A further assay concerns the target T7, ETV3 (Homo sapiens, UniProt P41162-2 1-143).
T7 sequence: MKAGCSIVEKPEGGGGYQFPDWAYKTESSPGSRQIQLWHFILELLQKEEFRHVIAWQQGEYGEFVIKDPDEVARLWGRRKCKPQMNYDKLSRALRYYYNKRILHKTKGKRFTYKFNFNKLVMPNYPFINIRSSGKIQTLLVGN
Summed up: as §1

The next assay has as its target ETV6 (Homo sapiens, UniProt P41212 1-452). The gist of the method: as §1

Sequence of ETV6 (P41212 whole entry): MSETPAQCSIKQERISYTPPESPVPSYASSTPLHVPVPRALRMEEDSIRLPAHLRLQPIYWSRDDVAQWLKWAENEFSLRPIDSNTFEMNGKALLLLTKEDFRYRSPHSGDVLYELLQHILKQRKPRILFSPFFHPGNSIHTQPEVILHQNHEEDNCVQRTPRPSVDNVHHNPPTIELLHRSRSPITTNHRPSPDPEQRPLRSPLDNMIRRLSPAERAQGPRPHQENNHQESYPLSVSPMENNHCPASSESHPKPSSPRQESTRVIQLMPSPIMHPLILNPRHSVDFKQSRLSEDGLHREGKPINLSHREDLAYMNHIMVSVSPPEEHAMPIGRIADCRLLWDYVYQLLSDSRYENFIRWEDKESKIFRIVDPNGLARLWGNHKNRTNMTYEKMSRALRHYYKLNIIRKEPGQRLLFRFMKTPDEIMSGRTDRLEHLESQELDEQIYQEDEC

As for CTGTTG, the binding signal with ERF is 1.17 fold enrichment (6-mer frequency, TF over GST control); in the assay with ETV3L, 1.07 fold enrichment (6-mer frequency, TF over GST control); in the assay with ETS2 it was 1.21 fold enrichment (6-mer frequency, TF over GST control); in the assay with SPDEF, 1.12 fold enrichment (6-mer frequency, TF over GST control); with ETV7, 1.05 fold enrichment (6-mer frequency, TF over GST control); with ELF5, 1.09 fold enrichment (6-mer frequency, TF over GST control). Further, the binding signal is 1.21 fold enrichment (6-mer frequency, TF over GST control) with ETV3 and 1.08 fold enrichment (6-mer frequency, TF over GST control) in the assay with ETV6.
As for CTTACT, the binding signal with ERF was 1.32 fold enrichment (6-mer frequency, TF over GST control); in the assay with ETV3L it was 1.22 fold enrichment (6-mer frequency, TF over GST control); with ETS2, 1.26 fold enrichment (6-mer frequency, TF over GST control); with SPDEF, 1.21 fold enrichment (6-mer frequency, TF over GST control); in the assay with ETV7, 1.18 fold enrichment (6-mer frequency, TF over GST control); in the assay with ELF5, 1.3 fold enrichment (6-mer frequency, TF over GST control). The binding signal with ETV3 was 1.27 fold enrichment (6-mer frequency, TF over GST control); with ETV6 it was 1.3 fold enrichment (6-mer frequency, TF over GST control).
Take CGATAT: the binding signal with ERF was 1.1 fold enrichment (6-mer frequency, TF over GST control); in the assay with ETV3L, 1.14 fold enrichment (6-mer frequency, TF over GST control); in the assay with ETS2, 1.12 fold enrichment (6-mer frequency, TF over GST control); with SPDEF, 1.06 fold enrichment (6-mer frequency, TF over GST control); with ETV7, 1.11 fold enrichment (6-mer frequency, TF over GST control); in the assay with ELF5 it was 1.06 fold enrichment (6-mer frequency, TF over GST control). In addition, the binding signal was 1.03 fold enrichment (6-mer frequency, TF over GST control) with ETV3 and 1.06 fold enrichment (6-mer frequency, TF over GST control) with ETV6.
In the case of TCATGC, the binding signal is 1.13 fold enrichment (6-mer frequency, TF over GST control) with ERF; 1.12 fold enrichment (6-mer frequency, TF over GST control) in the assay with ETV3L; 1.13 fold enrichment (6-mer frequency, TF over GST control) with ETS2; 1.18 fold enrichment (6-mer frequency, TF over GST control) with SPDEF; 1.17 fold enrichment (6-mer frequency, TF over GST control) in the assay with ETV7; 1.07 fold enrichment (6-mer frequency, TF over GST control) in the assay with ELF5. For the same sequence, the binding signal is 1.18 fold enrichment (6-mer frequency, TF over GST control) with ETV3 and 1.11 fold enrichment (6-mer frequency, TF over GST control) in the assay with ETV6.
Turning to CTACGT, the binding signal was 1.24 fold enrichment (6-mer frequency, TF over GST control) with ERF; 1.29 fold enrichment (6-mer frequency, TF over GST control) with ETV3L; 1.12 fold enrichment (6-mer frequency, TF over GST control) with ETS2; 1.12 fold enrichment (6-mer frequency, TF over GST control) with SPDEF; 1.35 fold enrichment (6-mer frequency, TF over GST control) in the assay with ETV7; 1.27 fold enrichment (6-mer frequency, TF over GST control) in the assay with ELF5. For the same sequence, the binding signal with ETV3 was 1.17 fold enrichment (6-mer frequency, TF over GST control); with ETV6, 1.42 fold enrichment (6-mer frequency, TF over GST control).
On to CACTCC, for which the binding signal is 1.15 fold enrichment (6-mer frequency, TF over GST control) with ERF; 1.33 fold enrichment (6-mer frequency, TF over GST control) in the assay with ETV3L; 1.17 fold enrichment (6-mer frequency, TF over GST control) in the assay with ETS2; 1.2 fold enrichment (6-mer frequency, TF over GST control) with SPDEF; 1.24 fold enrichment (6-mer frequency, TF over GST control) in the assay with ETV7; 1.18 fold enrichment (6-mer frequency, TF over GST control) with ELF5. The binding signal with ETV3 is 1.26 fold enrichment (6-mer frequency, TF over GST control); in the assay with ETV6 it was 1.28 fold enrichment (6-mer frequency, TF over GST control).
In the case of AGAAAT, the binding signal with ERF is 1.13 fold enrichment (6-mer frequency, TF over GST control); with ETV3L, 1.17 fold enrichment (6-mer frequency, TF over GST control); with ETS2, 1.21 fold enrichment (6-mer frequency, TF over GST control); with SPDEF it was 1.03 fold enrichment (6-mer frequency, TF over GST control); with ETV7, 1.21 fold enrichment (6-mer frequency, TF over GST control); in the assay with ELF5 it was 1.15 fold enrichment (6-mer frequency, TF over GST control). In addition, the binding signal is 1.09 fold enrichment (6-mer frequency, TF over GST control) with ETV3 and 1.18 fold enrichment (6-mer frequency, TF over GST control) in the assay with ETV6.
